Results from PubChem BioAssay (EPA / NIEHS).
Activity calls are given as the source filed them. Rule for the calls: active = hit-call score of the fitted dose curve at least 0.9, where 1 is the maximum; inactive = score below 0.9.

Columns and labels:
[1] = read-out: Interleukin-1 alpha (IL1a), IL1A (gene 3552); assay: BSK_KF3CT_IL1a: BioMAP Diversity Plus: KF3CT Assay for Interleukin-1 alpha (IL1a) Biomarker Activity (AID 2283070); details: primary human keratinocytes with fibroblasts; actives raise or lower the signal
Summary of the method: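 Readout is IL-1a level by ELISA, compared bidirectionally with DMSO as baseline. Cells: human keratinocytes co-cultured with foreskin fibroblasts, harvested 24 h post-dose.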

[2] = read-out: TIMP metallopeptidase inhibitor 2 (TIMP2), TIMP2 (gene 7077); assay: BSK_KF3CT_TIMP2: BioMAP Diversity Plus: KF3CT Assay for TIMP metallopeptidase inhibitor 2 (TIMP2) Biomarker Activity (AID 2283071); details: primary human keratinocytes with fibroblasts; actives raise or lower the signal
Summary of the method: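 TIMP-2 measured by ELISA at 24 h in human keratinocyte/fibroblast primary co-cultures exposed to chemicals. Both increases and decreases were fitted against DMSO. Parallel cultures were stained with SRB for total protein as an overt-cytotoxicity check.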

[3] = read-out: Transforming growth factor beta 1 (TGFb1), TGFB1 (gene 7040); assay: BSK_KF3CT_TGFb1: BioMAP Diversity Plus: KF3CT Assay for Transforming growth factor beta 1 (TGFb1) Biomarker Activity (AID 2283072); details: primary human keratinocytes with fibroblasts; actives raise or lower the signal
Summary of the method: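 ELISA quantifies TGF-b1 at 24 h post-dose in a primary human skin co-culture of keratinocytes and fibroblasts, with gain or loss judged against DMSO. Parallel SRB total-protein staining flags overt cytotoxicity.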

[4] = read-out: C-C motif chemokine 2 (Homo sapiens) (UniProt P13500); assay: BSK_KF3CT_MCP1: BioMAP Diversity Plus: KF3CT Assay for Monocyte Chemoattractant Protein 1 (MCP1/CCL2) Biomarker Activity (AID 2283073); details: primary human keratinocytes with fibroblasts; actives raise or lower the signal
Summary of the method: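 Human keratinocyte–foreskin fibroblast co-culture; MCP-1 measured by ELISA 24 h after dosing. Bidirectional fit vs DMSO; cytotoxicity tracked by SRB total protein in parallel cultures.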

[5] = read-out: Matrix Metallopeptidase 9 (MMP9), MMP9 (gene 4318); assay: BSK_KF3CT_MMP9: BioMAP Diversity Plus: KF3CT Assay for Matrix Metallopeptidase 9 (MMP9) Biomarker Activity (AID 2283074); details: primary human keratinocytes with fibroblasts; actives raise or lower the signal
Summary of the method: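 Values come from bidirectional fitting relative to DMSO of MMP-9 levels, which were measured by ELISA. Measurements were taken 24 h after chemical dosing of a keratinocyte and foreskin fibroblast co-culture.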

[6] = read-out: urokinase plasminogen activator (uPA), PLAU (gene 5328); assay: BSK_KF3CT_uPA: BioMAP Diversity Plus: KF3CT Assay for urokinase plasminogen activator (uPA) Biomarker Activity (AID 2283075); details: primary human keratinocytes with fibroblasts; actives raise or lower the signal
Summary of the method: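 Values derive from bidirectional fitting against DMSO controls. Keratinocyte/foreskin fibroblast co-cultures received chemical; 24 h later uPA was detected by ELISA, with SRB total-protein staining in parallel wells for overt cytotoxicity.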

CD40, CD40 (gene 958) [7] = assay: BSK_LPS_CD40: BioMAP Diversity Plus: LPS Assay for CD40 Biomarker Activity (AID 2283076); details: primary human HUVEC with PBMC; actives raise or lower the signal
Summary of the method: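 HUVEC plus PBMC co-culture stimulated with LPS; CD40 quantified by ELISA 24 h after compound dosing. Fitting was bidirectional relative to DMSO. SRB staining of parallel cultures flagged overt cytotoxicity.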

[8] = read-out: E-selectin (Homo sapiens) (UniProt P16581); assay: BSK_LPS_Eselectin: BioMAP Diversity Plus: LPS Assay for Eselectin Biomarker Activity (AID 2283077); details: primary human HUVEC with PBMC; actives raise or lower the signal
Summary of the method: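 Human umbilical vein endothelial cells co-cultured with PBMC under LPS stimulation; cell-surface E-selectin measured by ELISA 24 h after dosing. Change in either direction versus DMSO, with SRB total-protein staining in parallel cultures for cytotoxicity.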

[9] = read-out: Interleukin-8 (IL8), CXCL8 (gene 3576); assay: BSK_LPS_IL8: BioMAP Diversity Plus: LPS Assay for Interleukin-8 (IL8) Biomarker Activity (AID 2283078); details: primary human HUVEC with PBMC; actives raise or lower the signal
Summary of the method: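 Human umbilical vein endothelial cells co-cultured with PBMC, LPS-stimulated, exposed to compound for 24 h. IL-8 quantified by ELISA; fitted in both directions against DMSO, with SRB total-protein staining of parallel cultures for cytotoxicity.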

[10] = BSK_LPS_SRB: Viability Assessment in the BioMAP Diversity Plus: LPS Assay (AID 2283079); details: primary human HUVEC with PBMC;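 note: total protein by sulforhodamine B absorbance as a cytotoxicity measure; measured one day after compound addition; fitted in both directions against DMSO so loss or gain of signal counts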
Summary of the method: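 Co-culture of human umbilical vein endothelial cells and PBMC, read 24 h after dosing. Total protein by 0.1% SRB staining after 10% TCA fixation, absorbance at 560 nm; bidirectional fit against DMSO.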

[11] = read-out: Interleukin-1 alpha (IL1a), IL1A (gene 3552); assay: BSK_LPS_IL1a: BioMAP Diversity Plus: LPS Assay for Interleukin-1 alpha (IL1a) Biomarker Activity (AID 2283080); details: primary human HUVEC with PBMC; actives raise or lower the signal
Summary of the method: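 Human umbilical vein endothelial cells co-cultured with PBMC and stimulated with LPS; IL-1a measured by ELISA 24 h after dosing. Bidirectional fitting against DMSO; cytotoxicity checked by SRB staining in parallel cultures.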

[12] = read-out: Monocyte Chemoattractant Protein-1 (MCP1), CCL2 (gene 6347); assay: BSK_LPS_MCP1: BioMAP Diversity Plus: LPS Assay for Monocyte Chemoattractant Protein-1 (MCP1) Biomarker Activity (AID 2283081); details: primary human HUVEC with PBMC; actives raise or lower the signal;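 note: secreted MCP-1 protein quantified by ELISA in culture supernatant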
Summary of the method: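 Human umbilical vein endothelial cells co-cultured with PBMC, LPS-stimulated; secreted MCP-1 measured by ELISA 24 h after compound addition. Bidirectional curve fitting against DMSO baseline; SRB total-protein staining in parallel cultures for cytotoxicity.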

[13] = BSK_LPS_PGE2: BioMAP Diversity Plus: LPS Assay for Prostaglandin E2 (PGE2) Biomarker Activity (AID 2283082); details: primary human HUVEC with PBMC; actives raise or lower the signal
Summary of the method: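 PGE2 release measured by ELISA in an LPS-activated co-culture of human umbilical vein endothelial cells and peripheral blood mononuclear cells, read at 24 h post-dosing. DMSO served as baseline for bidirectional curve fitting.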

[14] = read-out: Macrophage colony-stimulating factor (MCSF), CSF1 (gene 1435); assay: BSK_LPS_MCSF: BioMAP Diversity Plus: LPS Assay for Macrophage colony-stimulating factor (MCSF) Biomarker Activity (AID 2283083); details: primary human HUVEC with PBMC; actives raise or lower the signal
Summary of the method: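 HUVEC–PBMC co-culture, M-CSF measured by ELISA 24 h after chemical dosing. Fitted in both directions relative to DMSO as negative control; overt cytotoxicity assessed by SRB total-protein staining in parallel cultures.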

[15] = read-out: Tissue Factor, F3 (gene 2152); assay: BSK_LPS_TissueFactor: BioMAP Diversity Plus: LPS Assay for Tissue Factor Biomarker Activity (AID 2283084); details: primary human HUVEC with PBMC; actives raise or lower the signal
Summary of the method: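 Human umbilical vein endothelial cells co-cultured with PBMC were dosed with compound. Cell-surface CD142 was measured by ELISA 24 h later. Activity was fitted bidirectionally against DMSO, with SRB total-protein staining in parallel cultures for cytotoxicity.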

[16] = read-out: Tumor necrosis factor (Homo sapiens) (UniProt P01375); assay: BSK_LPS_TNFa: BioMAP Diversity Plus: LPS Assay for Tumour Necrosis Factor alpha (TNFa) Biomarker Activity (AID 2283085); details: primary human HUVEC with PBMC; actives raise or lower the signal;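 note: TNFa protein level quantified by ELISA in the co-culture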
Summary of the method: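 TNFa was quantified by ELISA in LPS-activated co-cultures of human endothelial cells and PBMC, 24 h post-dosing. Both increases and decreases versus DMSO were fitted.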

[17] = read-out: Vascular cell adhesion molecule 1 (VCAM1), VCAM1 (gene 7412); assay: BSK_LPS_VCAM1: BioMAP Diversity Plus: LPS Assay for Vascular cell adhesion molecule 1 (VCAM1) Biomarker Activity (AID 2283086); details: primary human HUVEC with PBMC; actives raise or lower the signal
Summary of the method: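 VCAM-1 quantified by ELISA in an LPS-activated co-culture of human endothelial cells and peripheral blood mononuclear cells, read 24 h post-treatment. Fitted in both directions versus DMSO; parallel SRB staining flags overt cytotoxicity.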

CD38, CD38 (gene 952) = assay: BSK_SAg_CD38: BioMAP Diversity Plus: SAg Assay for CD38 Biomarker Activity (AID 2283087); details: primary human HUVEC with PBMC; actives raise or lower the signal
Summary of the method: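 CD38 quantified by ELISA (fluorescence) in a superantigen-activated endothelial cell–PBMC co-culture at 24 h post-dose. Activity fitted in both directions relative to DMSO; parallel SRB and Alamar Blue cytotoxicity read-outs.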

CD40, CD40 (gene 958) [18] = assay: BSK_SAg_CD40: BioMAP Diversity Plus: SAg Assay for CD40 Biomarker Activity (AID 2283088); details: primary human HUVEC with PBMC; actives raise or lower the signal
Summary of the method: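 HUVEC plus PBMC co-culture, superantigen-activated, with CD40 read by ELISA 24 h after dosing. Curves fitted in both directions against DMSO. Overt cytotoxicity checked by parallel SRB total-protein staining.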

CD69, CD69 (gene 969) = assay: BSK_SAg_CD69: BioMAP Diversity Plus: SAg Assay for CD69 Biomarker Activity (AID 2283089); details: primary human HUVEC with PBMC; actives raise or lower the signal;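 note: cell surface CD69 protein quantified by ELISA with fluorescence detection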
Summary of the method: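 Values derive from bidirectional fitting relative to DMSO vehicle. Cells: umbilical vein endothelium plus peripheral blood mononuclear cells, treated 24 h before fluorescent ELISA for CD69.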

Measured: AC50

E-selectin (Homo sapiens), sequence (P16581 whole entry, looked up): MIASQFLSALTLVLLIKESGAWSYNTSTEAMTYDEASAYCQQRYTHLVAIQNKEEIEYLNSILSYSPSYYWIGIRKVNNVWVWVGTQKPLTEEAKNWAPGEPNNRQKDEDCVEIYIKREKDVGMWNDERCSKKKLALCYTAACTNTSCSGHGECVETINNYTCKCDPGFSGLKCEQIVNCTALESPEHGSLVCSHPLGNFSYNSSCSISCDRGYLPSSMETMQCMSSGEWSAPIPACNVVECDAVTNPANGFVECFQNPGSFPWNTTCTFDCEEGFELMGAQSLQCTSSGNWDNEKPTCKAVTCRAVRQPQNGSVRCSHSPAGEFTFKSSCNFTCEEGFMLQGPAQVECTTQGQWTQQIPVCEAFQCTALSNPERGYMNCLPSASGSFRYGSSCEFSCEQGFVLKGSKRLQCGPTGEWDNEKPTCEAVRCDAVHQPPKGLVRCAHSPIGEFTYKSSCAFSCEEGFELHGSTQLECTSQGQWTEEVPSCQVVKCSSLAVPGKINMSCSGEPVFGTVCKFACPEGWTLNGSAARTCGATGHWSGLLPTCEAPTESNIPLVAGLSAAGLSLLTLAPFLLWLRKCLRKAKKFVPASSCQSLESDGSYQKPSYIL
Tumor necrosis factor (Homo sapiens), sequence (P01375 whole entry, looked up): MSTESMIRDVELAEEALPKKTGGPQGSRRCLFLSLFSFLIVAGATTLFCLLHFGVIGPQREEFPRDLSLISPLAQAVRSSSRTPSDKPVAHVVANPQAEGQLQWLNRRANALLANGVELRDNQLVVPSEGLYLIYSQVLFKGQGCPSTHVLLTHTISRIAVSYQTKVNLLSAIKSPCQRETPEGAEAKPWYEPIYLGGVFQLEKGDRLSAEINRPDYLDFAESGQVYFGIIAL

COc1ccc(C(=CC(=O)N2CCOCC2)c2ccc(Cl)cc2)cc1OC
inactive: [1] | [2] | [3] | [4] | [5] | [6] | [9] | [10] | [11] | [13] | [15] | [17]
active: CD40, CD40 (gene 958) [7] 14.1 µM | [8] 10.3 µM | [12] 1.25 µM | [14] 12.8 µM | [16] 1.4 µM | CD38, CD38 (gene 952) 17.4 µM | CD40, CD40 (gene 958) [18] 6.93 µM | CD69, CD69 (gene 969) 4.3 µM
